28 sequences from the supplement of paper PMC3545927 can be followed below.

This is one part of the list. No count for the full screen is at hand.

This assay has as its target furin, P09958. Kind of assay: furin cleavage Z-score vs untreated control; higher = more cleavage, active = 3.5 or more, inactive = 1 or less, 8 variable residues between constant flanks. The gist of the method:
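The cleavage Z-score is the log read count relative to furin-free reactions, lowess-adjusted and scaled by median absolute deviation. Counts came from sequencing DNA released from bead-bound 8-mer peptide–cDNA fusions after digestion with purified furin for 7.5, 15 or 30 min.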
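Further: purified furin at 1:10 enzyme:substrate in 50 mM HEPES pH 7.5.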

furin, P09958, sequence (P09958 whole entry, the tested form may be a part): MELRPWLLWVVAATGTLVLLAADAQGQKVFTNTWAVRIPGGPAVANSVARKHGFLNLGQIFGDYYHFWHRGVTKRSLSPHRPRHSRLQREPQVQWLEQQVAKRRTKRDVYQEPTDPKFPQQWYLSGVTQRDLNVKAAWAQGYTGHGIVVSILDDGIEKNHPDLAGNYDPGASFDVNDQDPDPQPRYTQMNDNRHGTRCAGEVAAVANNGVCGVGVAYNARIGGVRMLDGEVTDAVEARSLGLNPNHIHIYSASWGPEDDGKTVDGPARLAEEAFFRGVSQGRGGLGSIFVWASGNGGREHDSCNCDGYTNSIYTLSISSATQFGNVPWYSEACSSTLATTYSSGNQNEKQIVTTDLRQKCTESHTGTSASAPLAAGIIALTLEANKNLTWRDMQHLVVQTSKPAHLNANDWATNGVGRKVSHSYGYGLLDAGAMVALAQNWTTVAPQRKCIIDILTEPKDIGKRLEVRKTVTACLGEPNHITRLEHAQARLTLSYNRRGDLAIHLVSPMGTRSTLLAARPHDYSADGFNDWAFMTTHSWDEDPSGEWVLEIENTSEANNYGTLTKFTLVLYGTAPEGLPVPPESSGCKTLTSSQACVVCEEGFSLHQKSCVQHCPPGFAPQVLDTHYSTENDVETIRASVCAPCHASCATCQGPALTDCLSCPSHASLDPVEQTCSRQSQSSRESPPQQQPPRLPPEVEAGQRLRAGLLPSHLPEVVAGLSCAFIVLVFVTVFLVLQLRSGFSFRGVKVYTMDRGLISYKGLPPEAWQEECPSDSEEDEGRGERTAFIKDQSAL

B1: HC263 (peptide)
chain: CANDCPNSSIAGNASASA
For B1, the “furin cleavage Z-score” value reads like this: (7.5 min) 0.567 (inactive); (15 min) 0.0331 (inactive); (30 min) -0.164 (inactive).

B2: FS-1757 (peptide)
chain: CARNKRESGKAGNASASA
B2: the “furin cleavage Z-score” value runs as follows: (7.5 min) 8.44 (active); (15 min) 9.42 (active); (30 min) 7.75 (active).

B3: FS-2727 (peptide)
chain: CARNKREDRTAGNASASA
In the case of B3, the “furin cleavage Z-score” value is, setting by setting: (7.5 min) 11.9 (active); (15 min) 12.6 (active); (30 min) 8.05 (active).

B4: FS-1888 (peptide)
chain: CAREKRKNRTAGNASASA
On to B4, for which the “furin cleavage Z-score” value runs as follows: (7.5 min) 0.751 (inactive); (15 min) 1.62; (30 min) -0.32 (inactive).

B5: FS-2914 (peptide)
chain: CAREKKVTRTAGNASASA
On to B5, for which the “furin cleavage Z-score” value reads like this: (7.5 min) -1.91 (inactive); (15 min) -0.133 (inactive); (30 min) 0.367 (inactive).

B6: FS-3119 (peptide)
chain: CARVLRENGKAGNASASA
In the case of B6, the “furin cleavage Z-score” value (7.5 min) was 0.679 (inactive), the “furin cleavage Z-score” value (15 min) is -0.235 (inactive) and the “furin cleavage Z-score” value (30 min) was 0.807 (inactive).

B7: HC1133 (peptide)
chain: CATAILSSLTAGNASASA
Consider B7, for which the “furin cleavage Z-score” value runs as follows: (7.5 min) -0.0959 (inactive); (15 min) 1.64; (30 min) 1.05.

B8: HC333 (peptide)
chain: CALDMIAGAHAGNASASA
Consider B8, for which the “furin cleavage Z-score” value (7.5 min) is -0.265 (inactive), the “furin cleavage Z-score” value (15 min) is -1.79 (inactive) and the “furin cleavage Z-score” value (30 min) was 0.6 (inactive).

B9: HC89 (peptide)
chain: CAVVCHSMSYAGNASASA
Regarding B9, the “furin cleavage Z-score” value (7.5 min) was -0.697 (inactive), the “furin cleavage Z-score” value (15 min) was -0.997 (inactive) and the “furin cleavage Z-score” value (30 min) was -0.52 (inactive).

B10: HC1153 (peptide)
chain: CACEVLSDFKAGNASASA
With B10, the “furin cleavage Z-score” value (7.5 min) is -1.16 (inactive), the “furin cleavage Z-score” value (15 min) is -1.03 (inactive) and the “furin cleavage Z-score” value (30 min) was 0.3 (inactive).

B11: FS-466 (peptide)
chain: CANGFRHARNAGNASASA
In the case of B11, the “furin cleavage Z-score” value is, setting by setting: (7.5 min) -0.528 (inactive); (15 min) -0.454 (inactive); (30 min) -0.259 (inactive).

B12: FS-211 (peptide)
chain: CAAASRLARGAGNASASA
Regarding B12, the “furin cleavage Z-score” value runs as follows: (7.5 min) 0.553 (inactive); (15 min) 1.11; (30 min) 0.636 (inactive).

B13: FS-475 (peptide)
chain: CAPNSRLARNAGNASASA
As to B13, the “furin cleavage Z-score” value reads like this: (7.5 min) 6.58 (active); (15 min) 6.13 (active); (30 min) 6.41 (active).

B14: FS-984 (peptide)
chain: CADNKRMARNAGNASASA
Regarding B14, the “furin cleavage Z-score” value (7.5 min) was 5.12 (active), the “furin cleavage Z-score” value (15 min) is 6.32 (active) and the “furin cleavage Z-score” value (30 min) is 6.33 (active).

B15: HC1438 (peptide)
chain: CADTTIMAKNAGNASASA
In the case of B15, the “furin cleavage Z-score” value was 1.51 (7.5 min), -0.0215 (inactive) (15 min) and 0.93 (inactive) (30 min).

B16: FS-2045 (peptide)
chain: CARLYRSLGEAGNASASA
As for B16, the “furin cleavage Z-score” value runs as follows: (7.5 min) 1.86; (15 min) 4.55 (active); (30 min) 4.61 (active).

B17: FS-2317 (peptide)
chain: CARVKRDLVLAGNASASA
In the case of B17, the “furin cleavage Z-score” value (7.5 min) was 8.24 (active), the “furin cleavage Z-score” value (15 min) was 11 (active) and the “furin cleavage Z-score” value (30 min) was 9.42 (active).

B18: FS-3136 (peptide)
chain: CASKKRSNGLAGNASASA
For the sequence B18, the “furin cleavage Z-score” value was -1.83 (inactive) (7.5 min), 0.376 (inactive) (15 min) and 2.11 (30 min).

B19: FS-2618 (peptide)
chain: CARVKRVLMGAGNASASA
For B19, the “furin cleavage Z-score” value was -0.934 (inactive) (7.5 min), -0.615 (inactive) (15 min) and -0.629 (inactive) (30 min).

B20: FS-2916 (peptide)
chain: CARELRQLMEAGNASASA
Turning to B20, the “furin cleavage Z-score” value by setting is: (7.5 min) 0.168 (inactive); (15 min) -0.988 (inactive); (30 min) -1.36 (inactive).

B21: FS-2387 (peptide)
chain: CARVKRSPGLAGNASASA
For the sequence B21, the “furin cleavage Z-score” value is 10.4 (active) (7.5 min), 10.3 (active) (15 min) and 9.1 (active) (30 min).

B22: FS-1977 (peptide)
chain: CARVKRSLGEAGNASASA
Take B22: the “furin cleavage Z-score” value (7.5 min) is 10.7 (active), the “furin cleavage Z-score” value (15 min) was 12.6 (active) and the “furin cleavage Z-score” value (30 min) is 9.34 (active).

B23: FS-2726 (peptide)
chain: CARNKKDVNLAGNASASA
On to B23, for which the “furin cleavage Z-score” value runs as follows: (7.5 min) 0.881 (inactive); (15 min) 0.588 (inactive); (30 min) 0.399 (inactive).

B24: HC974 (peptide)
chain: CARLGAVQNEAGNASASA
Regarding B24, the “furin cleavage Z-score” value (7.5 min) is -1.44 (inactive), the “furin cleavage Z-score” value (15 min) was -1.09 (inactive) and the “furin cleavage Z-score” value (30 min) was -2.56 (inactive).

B25: HC257 (peptide)
chain: CAQVRNSTGLAGNASASA
B25: the “furin cleavage Z-score” value is, setting by setting: (7.5 min) -0.176 (inactive); (15 min) 1.49; (30 min) 0.103 (inactive).

B26: HC1150 (peptide)
chain: CADIWDWICEAGNASASA
For the sequence B26, the “furin cleavage Z-score” value was -0.513 (inactive) (7.5 min), -0.19 (inactive) (15 min) and -1.62 (inactive) (30 min).

B27: HC146 (peptide)
chain: CAEVVTFTWVAGNASASA
Turning to B27, the “furin cleavage Z-score” value reads like this: (7.5 min) -0.177 (inactive); (15 min) -1.31 (inactive); (30 min) -0.383 (inactive).

B28: HC1466 (peptide)
chain: CAYGFQYSPGAGNASASA
On to B28, for which the “furin cleavage Z-score” value is, setting by setting: (7.5 min) -1.04 (inactive); (15 min) 0.304 (inactive); (30 min) -1.02 (inactive).
